Measured values: PubChem BioAssay AID1159580 (chemical genetic matrix, 2015)
Several values for one entry are separate records, joined by “and”; a condition that tells them apart may be missing. Identical values can stand only once. In all, about 5,500 compounds went through this assay and about 2,000 (36%) were called active. About 18% were inconclusive and are not listed. Rule as the data show it: active = normalized growth mostly below about 0.91 (no sharp cut-off); inconclusive = no clear call, values can overlap the other calls; inactive = mostly above about 0.92. The list shows a part of the results.

Assay: chemical genetic growth profiling, strain panel (AID 1159580);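 also: tested at 20 µM; growth read once vehicle control cultures reached saturation at 30 °C; 1 = growth at the plate median or of vehicle wells; lower values mean less growth of the strain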
Details: S. cerevisiae deletion strains, growth OD

Measured: normalized growth

O=C(/C=C/c1ccccc1)c1ccc(O[C@@H]2O[C@H](CO)[C@@H](O)[C@H](O)[C@H]2O)cc1O
active: locus YBL061C, strain skt5, active compounds read low 0.886 | locus YBR023C, strain chs3, active compounds read low 0.912 | locus YBR231C, strain swc5, active compounds read low 0.899 | locus YCL029C, strain bik1, active compounds read low 0.889 | locus YCL061C, strain MRC1, active compounds read low 0.919 | locus YDL185W, strain tfp1, active compounds read low 0.885 | locus YDL192W, strain arf1, active compounds read low 0.829 | locus YDR001C, strain nth1, active compounds read low 0.916 | locus YDR101C, strain arx1, active compounds read low 0.892 | locus YDR159W, strain sac3, active compounds read low 0.855 | locus YDR297W, strain sur2, active compounds read low 0.921 | locus YDR318W, strain mcm21, active compounds read low 0.892 | locus YDR388W, active compounds read low 0.877 | locus YDR502C, strain sam2, active compounds read low 0.882 | locus YEL061C, strain CIN8, active compounds read low 0.918 | locus YER016W, strain bim1, active compounds read low 0.921 | locus YER110C, active compounds read low 0.869 | locus YER155C, strain BEM2 (second series), active compounds read low 0.853 | locus YER155C, strain BEM2, active compounds read low 0.912 | locus YER167W, strain BCK2, active compounds read low 0.9 | locus YGL086W, strain mad1, active compounds read low 0.885 | locus YGL173C, strain kem1, active compounds read low 0.899 | locus YGL240W, strain doc1, active compounds read low 0.853 | locus YGL253W, strain hxk2, active compounds read low 0.902 | locus YGR135W, strain pre9, active compounds read low 0.886 | locus YHR079C, strain IRE1 (second series), active compounds read low 0.886 | locus YHR094C, strain hxt1, active compounds read low 0.888 | locus YHR129C, strain ARP1, active compounds read low 0.91 | locus YHR200W, strain rpn10, active compounds read low 0.873 | locus YIL125W, strain kgd1, active compounds read low 0.895 | locus YIR030C, strain dcg1, active compounds read low 0.881 | locus YJL134W, strain LCB3, active compounds read low 0.917 | locus YJL164C, strain tpk1, active compounds read low 0.91 | locus YJL168C, strain set2, active compounds read low 0.888 | locus YKL068W, active compounds read low 0.905 | locus YKL085W, strain MDH1 (second series), active compounds read low 0.902 | locus YKL085W, strain MDH1, active compounds read low 0.902 | locus YKR001C, strain vps1, active compounds read low 0.819 | locus YLL001W, strain dnm1, active compounds read low 0.896 | locus YLL026W, active compounds read low 0.924 | locus YLR102C, strain apc9, active compounds read low 0.891 | locus YLR268W, strain sec22, active compounds read low 0.88 | locus YLR330W, strain CHS5, active compounds read low 0.904 | locus YLR342W, strain FKS1 (second series), active compounds read low 0.767 | locus YLR342W, strain FKS1, active compounds read low 0.865 | locus YLR370C, strain arc18, active compounds read low 0.91 | locus YLR371W, strain rom2, active compounds read low 0.756 | locus YLR384C, strain iki3, active compounds read low 0.907 | locus YLR418C, strain cdc73, active compounds read low 0.739 | locus YML016C, strain PPZ1, active compounds read low 0.909 | locus YML124C, strain tub3, active compounds read low 0.897 | locus YMR078C, strain ctf18, active compounds read low 0.9 | locus YMR129W, active compounds read low 0.91 | locus YMR223W, strain ubp8, active compounds read low 0.877 | locus YNL250W, strain rad50, active compounds read low 0.892 | locus YNL271C, strain bni1, active compounds read low 0.858 | locus YNL298W, strain CLA4, active compounds read low 0.884 | locus YNL307C, strain MCK1, active compounds read low 0.887 | locus YOL147C, strain pex11, active compounds read low 0.903 | locus YOR069W, strain VPS5, active compounds read low 0.917 | locus YOR083W, strain WHI5, active compounds read low 0.859 | locus YOR136W, strain idh2, active compounds read low 0.912 | locus YOR144C, strain elg1, active compounds read low 0.886 | locus YOR184W, strain ser1, active compounds read low 0.864 | locus YOR265W, strain rbl2, active compounds read low 0.926 | locus YOR316C, strain cot1, active compounds read low 0.9 | locus YPL078C, strain atp4, active compounds read low 0.891 | locus YPL106C, strain sse1, active compounds read low 0.811 | locus YPL241C, strain CIN2, active compounds read low 0.916 | locus YPR119W, strain clb2, active compounds read low 0.885 | locus YPR141C, strain kar3, active compounds read low 0.877 | locus YPR163C, strain tif3, active compounds read low 0.899 | locus YPR167C, strain met16, active compounds read low 0.916 | strain wtn01, active compounds read low 0.859
inactive: locus YAL021C, strain ccr4, active compounds read low 0.97 | locus YAL026C, strain drs2, active compounds read low 0.923 | locus YAL030W, strain snc1, active compounds read low 0.933 | locus YBR009C, strain hhf1, active compounds read low 0.935 | locus YBR021W, strain FUR4, active compounds read low 0.883 | locus YBR171W, strain sec66, active compounds read low 0.914 | locus YBR229C, strain ROT2, active compounds read low 0.922 | locus YBR279W, strain paf1, active compounds read low 0.96 | locus YCL011C, strain gbp2, active compounds read low 0.938 | locus YCL016C, strain dcc1, active compounds read low 0.925 | locus YCL069W, strain vba3, active compounds read low 0.96 | locus YCR088W, strain abp1, active compounds read low 0.923 | locus YDL005C, strain med2, active compounds read low 0.955 | locus YDL035C, strain GPR1, active compounds read low 0.926 | locus YDL040C, strain nat1, active compounds read low 0.937 | locus YDL074C, strain BRE1, active compounds read low 0.861 | locus YDL101C, strain DUN1, active compounds read low 0.943 | locus YDR069C, strain doa4, active compounds read low 0.974 | locus YDR137W, strain rgp1, active compounds read low 0.947 | locus YDR162C, strain NBP2, active compounds read low 0.944 | locus YDR195W, strain ref2 1 | locus YDR334W, strain swr1, active compounds read low 0.95 | locus YDR335W, strain msn5, active compounds read low 0.938 | locus YDR392W, strain spt3, active compounds read low 0.787 | locus YEL003W, strain gim4, active compounds read low 0.931 | locus YEL037C, strain rad23, active compounds read low 0.945 | locus YEL061C, strain CIN8 (second series), active compounds read low 0.928 | locus YER015W, strain faa2, active compounds read low 0.938 | locus YER111C, strain swi4, active compounds read low 0.935 | locus YFR010W, strain ubp6, active compounds read low 0.951 | locus YGL078C, strain dbp3, active compounds read low 0.948 | locus YGL167C, strain pmr1, active compounds read low 0.947 | locus YGL227W, strain vid30, active compounds read low 0.932 | locus YGL248W, strain PDE1, active compounds read low 0.936 | locus YGR252W, strain gcn5, active compounds read low 0.79 | locus YHR013C, strain ard1, active compounds read low 0.941 | locus YHR027C, strain rpn1, active compounds read low 0.957 | locus YHR030C, strain SLT2, active compounds read low 0.922 and 0.953 | locus YHR079C, strain IRE1, active compounds read low 0.918 | locus YHR142W, strain chs7, active compounds read low 0.882 | locus YIL066C, strain RNR3, active compounds read low 0.906 | locus YIL073C, strain SPO22, active compounds read low 0.956 | locus YJL092W, strain hpr5, active compounds read low 0.926 | locus YJL095W, strain BCK1 (second series), active compounds read low 0.944 | locus YJL095W, strain BCK1, active compounds read low 0.923 and 0.945 | locus YJL115W, strain asf1, active compounds read low 0.941 | locus YJL129C, strain trk1, active compounds read low 0.897 | locus YJL154C, strain vps35, active compounds read low 0.942 | locus YJL166W, strain qcr8, active compounds read low 0.928 | locus YJL187C, strain SWE1 (second series), active compounds read low 0.93 | locus YJL187C, strain SWE1, active compounds read low 0.95 | locus YJR043C, strain POL32, active compounds read low 0.893 | locus YJR066W, strain TOR1, active compounds read low 0.857 | locus YJR075W, strain HOC1, active compounds read low 0.913 | locus YKL009W, strain mrt4, active compounds read low 0.906 | locus YKL160W, strain elf1, active compounds read low 0.911 | locus YKL190W, strain CNB1, active compounds read low 0.934 | locus YKR026C, strain gcn3, active compounds read low 0.933 | locus YKR091W, strain srl3, active compounds read low 0.938 | locus YLL041C, strain sdh2, active compounds read low 0.937 | locus YLR027C, strain aat2, active compounds read low 0.937 | locus YLR039C, strain RIC1, active compounds read low 0.918 | locus YLR058C, strain SHM2, active compounds read low 0.93 | locus YLR113W, strain HOG1, active compounds read low 0.937 | locus YLR221C, strain rsa3, active compounds read low 0.934 | locus YLR258W, strain gsy2, active compounds read low 0.916 | locus YLR262C, strain YPT6 (second series), active compounds read low 0.911 | locus YLR262C, strain YPT6, active compounds read low 0.949 | locus YLR320W, strain mms22, active compounds read low 0.894 | locus YLR357W, strain rsc2, active compounds read low 0.929 | locus YML032C, strain rad52, active compounds read low 0.916 | locus YML120C, strain ndi1, active compounds read low 0.933 | locus YMR058W, strain fet3, active compounds read low 0.931 | locus YMR125W, strain sto1, active compounds read low 0.938 | locus YMR205C, strain PFK2, active compounds read low 0.922 | locus YMR231W, strain pep5, active compounds read low 0.947 | locus YMR307W, strain GAS1, active compounds read low 0.692 | locus YNL067W, strain RPL9B, active compounds read low 0.945 | locus YNL071W, strain lat1, active compounds read low 0.942 | locus YNL183C, strain NPR1, active compounds read low 0.911 | locus YNL209W, strain ssb2, active compounds read low 0.937 | locus YNL233W, strain BNI4, active compounds read low 0.877 | locus YNL248C, strain rpa49, active compounds read low 0.896 | locus YNL322C, strain KRE1 (second series), active compounds read low 0.921 | locus YNL322C, strain KRE1, active compounds read low 0.936 | locus YNR049C, strain mso1, active compounds read low 0.919 | locus YNR052C, strain pop2, active compounds read low 0.92 | locus YOL006C, strain TOP1, active compounds read low 0.879 | locus YOL012C, strain htz1 1.32 | locus YOR001W, strain rrp6, active compounds read low 0.953 | locus YOR061W, strain CKA2, active compounds read low 0.933 | locus YOR070C, strain gyp1, active compounds read low 0.93 | locus YOR080W, strain dia2, active compounds read low 0.948 | locus YOR106W, strain vam3, active compounds read low 0.9 | locus YOR231W, strain MKK1, active compounds read low 0.952 | locus YOR270C, strain vph1, active compounds read low 0.925 | locus YOR290C, strain snf2, active compounds read low 0.941 | locus YPL051W, strain arl3, active compounds read low 0.931 | locus YPL055C, strain LGE1, active compounds read low 0.901 | locus YPL240C, strain hsp82, active compounds read low 0.932 | locus YPL256C, strain CLN2, active compounds read low 0.889
